KCNH2 WT inh: qHTS for Inhibitors of KCHN2 3.1: Wildtype qHTS; activity change, % at 1.84 µM; Voltage-gated inwardly rectifying potassium channel KCNH2 (Homo sapiens), Q12809; 340,000 compounds, 0.37% hits; U2OS, BacMam KCNH2, thallium flux FluxOr; active compounds read low;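 active = maximum activity change below -70%; inconclusive = maximum activity change between -70% and -50%; inactive = maximum activity change above -50%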
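U2OS cells were transduced with wild-type KCNH2 virus (2.03 x 10^8 / mL) for 4 h at room temperature, then cultured overnight at 37 C. Thallium flux was read with FluxOr dye. Rate constants were normalized to DMSO controls.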
GCN5L2 inh: qHTS Assay for Inhibitors of GCN5L2; Potency, µM (top dose mostly 58.9 µM), actives largely listed as inhibitors; GCN5L2 HAT assay, ThioGlo1 CoA-SH fluorescence; Histone acetyltransferase KAT2A (Homo sapiens), Q92830; 390,000 compounds, 0.21% hits
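Fluorescence readout, Ex340nm/Em540nm: ThioGlo1 (50uM final) reacts with free CoA thiol released as 20nM GCN5L2 acetylates H3(1-25) peptide (75uM) using acetyl-CoA (70uM). Compound and enzyme sat 15 min beforehand; 20 min room-temperature reaction.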
Tb PGK inh: qHTS Assay to Find Inhibitors of Phosphoglycerate Kinase; Phosphoglycerate kinase, glycosomal (Trypanosoma brucei brucei), P07378; PGK/GAPDH coupled, Kinase-Glo luminescence, 60 min; Potency, µM (series often up to 57.5 µM), usual class: inhibitors; 380,000 compounds, 0.043% hits; AID 602233, 2012; also: nearly all actives have a fitted effect of over 60% in size
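Recombinant glycosomal PGK reaction used 1,3-bisphosphoglycerate generated in-well by GAPDH (100nM final) in 100mM TEA pH 7.6, 5mM MgCl2, 0.01% Tween-20. After 60 minutes at room temperature, ATP was read by Kinase-Glo Plus luminescence end-point.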
Pin1 inhibitor: qHTS Assay to Find Inhibitors of Pin1; Peptidyl-prolyl cis-trans isomerase NIMA-interacting 1 (Homo sapiens), Q13526; Pin1 FP peptide displacement, HiFluor488, 10 min; Potency, µM (highest dose often 115 µM), usual class: inhibitors; 390,000 compounds, 0.009% hits; AID 504891, 2011; active = well fitted inhibition curve with a large enough effect in the polarisation, with a control signal flat, not every such curve was filed as active; inconclusive = small, poorly fitted or top-dose-only effect, or effect the other way, or a change in a side signal; inactive = no such curve, though single readings can be large or run the other way; the % refers to the polarisation
Target sequence (Q13526 whole entry, looked up): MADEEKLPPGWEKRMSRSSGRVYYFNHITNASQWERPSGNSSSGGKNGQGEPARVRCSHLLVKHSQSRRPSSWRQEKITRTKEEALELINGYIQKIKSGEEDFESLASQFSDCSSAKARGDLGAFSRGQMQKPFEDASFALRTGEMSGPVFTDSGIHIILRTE
KCNH2 3.1 inh: qHTS for Inhibitors of KCHN2 3.1: Mutant qHTS. U2OS KCNH2 3.1, thallium flux FluxOr; active compounds read low. Potassium voltage-gated channel subfamily H member 2, brain isoform KCNH2 3.1 (human). 340,000 compounds, 0.95% hits. activity change, % (tested at about 1.8 µM);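 active = maximum activity change below -70%; inconclusive = maximum activity change from -70% to -50%; inactive = maximum activity change above -50%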;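 also: thallium influx rate constant from kinetic fluorescence after stimulation buffer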
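U2OS cells transduced with KCNH2 3.1 mutant virus (1.77 x 10^8 /mL, 4 h), plated overnight at 37 C, loaded 45 min with FluxOr dye plus Red40 quencher. Thallium flux rate constant from kinetic reads after stimulation buffer, normalised to controls.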
RGS4 inhibitor: Inhibitors of Regulator of G Protein Signaling (RGS) 4: qHTS | Transcreener GDP fluorescence polarization, RGS4-accelerated GTP hydrolysis | Potency, µM (series often up to 114 µM), most hits filed as inhibitors | 390,000 compounds, 0.039% hits | AID 504845, 2011; also: nearly all actives have a fitted effect of over 75% in size
Target sequence (P49798 whole entry, looked up): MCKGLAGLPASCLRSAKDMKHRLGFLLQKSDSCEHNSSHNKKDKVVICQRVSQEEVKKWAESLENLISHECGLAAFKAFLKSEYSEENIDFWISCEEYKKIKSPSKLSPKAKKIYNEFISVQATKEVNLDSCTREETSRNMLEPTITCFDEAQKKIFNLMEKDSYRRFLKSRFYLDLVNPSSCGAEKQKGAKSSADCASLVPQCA
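MLSMR compounds (23 nl, pin-transferred) preincubated 10 min at room temperature with a 500nM (2x) first reagent, then RGS4 at 900nM (2x) plus Transcreener GDP mix added; fluorescence polarization (620/688 nm) read before and after 90 min at 30 °C.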
A number is an active result; . = inactive; ? = inconclusive; / = no result given; ! = repeats disagree; [ ] = dose if it differs, or a comment. This is a sample that favours compounds with a hit; in the whole collection about 1.2% have one here. Unless noted, calls follow the shape of the dose curve; as a rule, active = well fitted curve in the direction sought with a large enough effect; inconclusive = small, poorly fitted or top-dose-only effect, or another doubt; inactive = no such curve, though single readings can be large; an effect the other way counts as inactive or inconclusive.

SMILES | KCNH2 WT inh | GCN5L2 inh | Tb PGK inh | Pin1 inhibitor | KCNH2 3.1 inh | RGS4 inhibitor
O=C(CNC(=O)c1ccncc1)N/N=C/c1ccc(Br)cc1 | . | . | . | . | -109 | .
Cc1ccc(Cl)cc1N1CCN(CCNC(=O)Nc2ccccc2Cl)CC1 | / | . | . | . | / | .
O=C(/C=C/c1ccc(Cl)cc1Cl)N(Cc1ccccc1)C1CCS(=O)(=O)C1 (configuration not stated) | . | . | . | . | . | .
CC(C)NC(=O)N1CCC2(CC1)CCN(C(=O)c1cc(C(F)(F)F)cc(C(F)(F)F)c1)CC2 | / | . | / | / | / | /
CCCN1CCC(=O)N([C@H](COc2ccccc2)CC(C)C)CC1 | . | . | . | . | . | .
C#Cc1ccc(CN2CCC(Oc3cc(C(=O)NC4CC4)ccc3OC)CC2)cc1 | -99 | . | . | . | -103 | .
CCOC(=O)c1cnc2c(CC)cccc2c1NCCCN1CCOCC1 | . | . | . | . | -74 | .
Cc1cc2c(s1)c1cnn(Cc3c(F)c(F)c(C(F)(F)F)c(F)c3F)c(=O)c1n2C | / | / | / | . | / | /
COc1cc(O)c(C(CCN2CCN(c3ccccc3)CC2)c2ccc3c(c2)OCO3)c(OC)c1 (configuration not stated) | ? | . | . | . | -89.8 | .
O=C(O)/C=C/c1ccc2c(-c3ccccc3)onc2c1 | -126 | . | . | . | . | .
Cc1oc(-c2cccc(Cl)c2)nc1CS(=O)(=O)CC(=O)NC(C)CCc1ccccc1 (configuration not stated) | / | . | . | . | / | .
Cc1cnc(CNc2ncncc2-c2ccccc2C(F)(F)F)cn1 | / | . | / | / | / | /
COc1ccc(-c2cc(C)no2)cc1S(=O)(=O)N1CCN(c2ccc([N+](=O)[O-])cc2)CC1 | -77.6 | . | . | . | -105.7 | .
OC(CNCC1CCCO1)Cn1c2ccc(Cl)cc2c2cc(Cl)ccc21 (configuration not stated) | ? | . | . | . | -98.5 | .
Cc1ccccc1C(=O)c1cccn1CC(=O)NCCN1CCN(c2cccc(C)c2C)CC1 | ? | . | . | . | -79 | .
c1ccc2c(c1)SCc1c-2[nH]c2ccccc12 | / | 22µM | / | / | / | /
O=C1c2cccc3c([N+](=O)[O-])ccc(c23)C(=O)N1O | -197 | . | . | ? | . | .
Cc1ccccc1NC(=O)C(Cc1ccccc1)N1Cc2ccccc2C1=O (configuration not stated) | / | . | . | . | / | .
COC(=O)C1=CN(c2ccc(OC)cc2)C=C(C(=O)OC)C1c1ccc([N+](=O)[O-])cc1 | . | . | . | . | -73.0 | .
CCCN1C(=O)C2(c3ccccc31)c1c(oc3ccc(F)cc3c1=O)C(=O)N2CCCOC(C)C (configuration not stated) | / | . | . | . | / | .
C=C[C@]1(C)CC(=O)[C@@]2(O)[C@@]3(C)C(O)CCC(C)(C)C3C(O)C(OC(C)=O)[C@@]2(C)O1 (some centres not stated) | / | . | / | / | / | /
Cc1cccc(NS(=O)(=O)c2ccc(C(=O)NCC3(N4CCCCC4)CCCCC3)cc2)c1C | . | . | . | . | -78 | .
Cn1c(=O)n(C/C=C/c2ccccc2)c(=O)c2c1nc1n2CCN1c1ccc(F)cc1 | / | . | . | ? | / | .
O=C(Cc1ccc(Br)cc1)NCc1ccccc1 | -299.9 | . | . | . | . | .
O=c1cc(CN2CCN(C/C=C/c3ccccc3)CC2)c2cc(O)ccc2o1 | -132.9 | . | . | . | -98.6 | .
SMILES | KCNH2 WT inh | GCN5L2 inh | Tb PGK inh | Pin1 inhibitor | KCNH2 3.1 inh | RGS4 inhibitor
O=C(NCCSC1CCCCC1)c1ccccc1 | . | . | . | . | / | .
OCc1c(OCc2cccc(F)c2)ccc2ccccc12 | . | . | . | . | -81 | .
Cc1cc(OCC(=O)Nc2ccc(CN3CCOCC3)cc2)ccc1Cl | . | . | . | . | . | .
Cc1ccc(-c2c(C(=O)Nc3ccc(F)c(F)c3)oc(=O)c3ccccc23)cc1 | / | . | . | . | / | .
Cc1ccc(NC(=O)CCN2C(=O)c3ccccc3S2(=O)=O)cc1F | . | . | . | . | . | .
CN(C)c1nc(N)c2nccnc2n1 | . | / | . | . | . | .
CCOC(=O)c1ccc(NC(=O)CSc2nnc(-c3cccs3)n2CC)cc1 | . | . | . | . | -93 | .
CSc1ccc(OC2CCN(Cc3ccccc3)CC2)cc1 | ? | . | . | . | -89 | .
Cc1cccc(NS(=O)(=O)c2cc3c4c(c2)CCN4C(=O)CC3)c1C | -173 | . | . | . | . | .
COc1ccc(-c2oc3ncn4nc(-c5ccccc5OC)nc4c3c2-c2ccc(OC)cc2)cc1 | / | . | . | . | / | .
Cc1ccc(C)c(N2CCN(CCCNC(=O)Cn3cccc3C(=O)c3ccccc3C)CC2)c1 | -75 | . | . | . | -84 | .
Cc1cccc(-c2nc(CN3CCCC(C(=O)NC4CCCC4)C3)c(C)o2)c1 (configuration not stated) | . | . | . | . | -82.1 | .
N#Cc1ccc(CN2CCCC3(CCN(C(=O)c4ccncc4)CC3)C2)cc1 | / | . | / | / | / | /
CCOC(=O)c1cnc2c(Cl)cccc2c1NCCCN1CCOCC1 | . | . | . | . | . | .
O=C(NCc1nc2ccccc2[nH]1)C1=C[C@@H](c2ccccc2)C[C@@H](OCCCCO)O1 | . | . | . | . | . | .
COc1cc(OC)c2c(-c3ccccc3)cc(=O)oc2c1C(CCN1CCCC1)c1ccc2c(c1)OCO2 (configuration not stated) | -81.8 | . | . | . | . | .
O=c1cc(CN2CCN(c3ccccc3)CC2)c2cc(O)c(-c3ccccc3)cc2o1 | . | . | . | . | . | ?
CC1=NN(c2ccc([N+](=O)[O-])cc2)C(=O)/C1=C\N(C)C | . | . | . | . | . | .
CCOc1ccc(NC(=O)CN2CCN(CC(=O)Nc3ccc4c(c3)OCO4)CC2)cc1 | -120 | . | . | . | -106 | .
Cc1cccc(CCNC(=O)C2CCC(CNS(=O)(=O)c3ccccc3)CC2)c1 (configuration not stated) | / | . | . | . | / | .
COc1cccc(C2C(C#N)=C(NC(=O)CCc3ccccc3)Oc3ccc4ccccc4c32)c1 (configuration not stated) | / | / | / | . | / | /
CCCn1cnc2cc(NCc3ccc(Br)cc3)ccc21 | . | . | . | . | -83 | .

Screens: PubChem BioAssay, National Center for Advancing Translational Sciences (NCATS)
